Several values for one entry are separate records, joined by “and”; a condition that tells them apart may be missing. Equal entries are not always repeated. Among all 5,500 compounds or so, about 2,000 (36%) were called active. About 18% were inconclusive and are not listed. Cut-off read from the data, not from the text of the source: active = normalized growth mostly below about 0.91 (no sharp cut-off); inconclusive = no clear call, values can overlap the other calls; inactive = mostly above about 0.92. This is one part of the list.
Test: chemical genetic growth profiling, strain panel (AID 1159580);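 note: tested at 20 µM; growth read once vehicle control cultures reached saturation at 30 °C; 1 = growth at the plate median or of vehicle wells; lower values mean less growth of the strain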
Details: S. cerevisiae deletion strains, growth OD

Measured: normalized growth

O=C(O)CNCP(=O)(O)O
inactive: locus YAL013W, strain DEP1, active compounds read low 0.998 | locus YAL021C, strain ccr4, active compounds read low 1.04 | locus YAL026C, strain drs2, active compounds read low 1.02 | locus YAL030W, strain snc1, active compounds read low 1.02 | locus YBL061C, strain skt5, active compounds read low 1.01 | locus YBR009C, strain hhf1, active compounds read low 1.01 | locus YBR021W, strain FUR4, active compounds read low 0.992 | locus YBR023C, strain chs3, active compounds read low 1.02 | locus YBR171W, strain sec66, active compounds read low 1.04 | locus YBR229C, strain ROT2, active compounds read low 1 | locus YBR231C, strain swc5, active compounds read low 1.02 | locus YBR279W, strain paf1, active compounds read low 1.02 | locus YCL011C, strain gbp2, active compounds read low 1.02 | locus YCL016C, strain dcc1, active compounds read low 1.02 | locus YCL029C, strain bik1, active compounds read low 1.01 | locus YCL061C, strain MRC1, active compounds read low 1.01 | locus YCL069W, strain vba3, active compounds read low 1.02 | locus YCR088W, strain abp1, active compounds read low 1.01 | locus YDL005C, strain med2, active compounds read low 1.03 | locus YDL035C, strain GPR1, active compounds read low 1.02 | locus YDL040C, strain nat1, active compounds read low 1.02 | locus YDL074C, strain BRE1, active compounds read low 1.04 | locus YDL101C, strain DUN1, active compounds read low 1.02 | locus YDL134C, strain PPH21, active compounds read low 1.01 | locus YDL185W, strain tfp1, active compounds read low 1.01 | locus YDL192W, strain arf1, active compounds read low 1.01 | locus YDR001C, strain nth1, active compounds read low 1.01 | locus YDR069C, strain doa4, active compounds read low 1.02 | locus YDR101C, strain arx1, active compounds read low 1 | locus YDR137W, strain rgp1, active compounds read low 1.02 | locus YDR150W, strain NUM1, active compounds read low 0.997 | locus YDR159W, strain sac3, active compounds read low 1.02 | locus YDR162C, strain NBP2, active compounds read low 1 | locus YDR195W, strain ref2 1.01 | locus YDR297W, strain sur2, active compounds read low 1.01 | locus YDR318W, strain mcm21, active compounds read low 1.02 | locus YDR334W, strain swr1, active compounds read low 1.03 | locus YDR335W, strain msn5, active compounds read low 1.02 | locus YDR388W, active compounds read low 1.01 | locus YDR392W, strain spt3, active compounds read low 1.03 | locus YDR502C, strain sam2, active compounds read low 1.01 | locus YEL003W, strain gim4, active compounds read low 1.01 | locus YEL037C, strain rad23, active compounds read low 1.01 | locus YEL061C, strain CIN8 (second series), active compounds read low 1.02 | locus YEL061C, strain CIN8, active compounds read low 0.998 | locus YER015W, strain faa2, active compounds read low 1.02 | locus YER016W, strain bim1, active compounds read low 1.01 | locus YER110C, active compounds read low 1.02 | locus YER111C, strain swi4, active compounds read low 1.01 | locus YER155C, strain BEM2 (second series), active compounds read low 1.02 | locus YER155C, strain BEM2, active compounds read low 1.01 | locus YER167W, strain BCK2, active compounds read low 0.999 | locus YFR010W, strain ubp6, active compounds read low 1.02 | locus YGL078C, strain dbp3, active compounds read low 1.01 | locus YGL086W, strain mad1, active compounds read low 1 | locus YGL167C, strain pmr1, active compounds read low 1.02 | locus YGL173C, strain kem1, active compounds read low 1.01 | locus YGL227W, strain vid30, active compounds read low 1.02 | locus YGL240W, strain doc1, active compounds read low 1.02 | locus YGL248W, strain PDE1, active compounds read low 1.02 | locus YGL253W, strain hxk2, active compounds read low 1.01 | locus YGR078C, strain PAC10, active compounds read low 1.01 | locus YGR135W, strain pre9, active compounds read low 1.02 | locus YGR229C, strain SMI1, active compounds read low 1.02 | locus YGR252W, strain gcn5, active compounds read low 1.01 | locus YHR013C, strain ard1, active compounds read low 1.06 | locus YHR027C, strain rpn1, active compounds read low 1 | locus YHR030C, strain SLT2, active compounds read low 1.01 and 0.97 | locus YHR079C, strain IRE1 (second series), active compounds read low 1.01 | locus YHR079C, strain IRE1, active compounds read low 0.992 | locus YHR094C, strain hxt1, active compounds read low 1 | locus YHR129C, strain ARP1, active compounds read low 1.01 | locus YHR142W, strain chs7, active compounds read low 1.02 | locus YHR200W, strain rpn10, active compounds read low 1.01 | locus YIL066C, strain RNR3, active compounds read low 1.02 | locus YIL073C, strain SPO22, active compounds read low 1.08 | locus YIL125W, strain kgd1, active compounds read low 1.01 | locus YIR030C, strain dcg1, active compounds read low 1.01 | locus YJL092W, strain hpr5, active compounds read low 1.02 | locus YJL095W, strain BCK1 (second series), active compounds read low 1.01 | locus YJL095W, strain BCK1, active compounds read low 1.01 and 0.975 | locus YJL115W, strain asf1, active compounds read low 1.02 | locus YJL129C, strain trk1, active compounds read low 1.03 | locus YJL134W, strain LCB3, active compounds read low 1.01 | locus YJL154C, strain vps35, active compounds read low 1.02 | locus YJL164C, strain tpk1, active compounds read low 1.02 | locus YJL166W, strain qcr8, active compounds read low 1.02 | locus YJL168C, strain set2, active compounds read low 1.01 | locus YJL187C, strain SWE1 (second series), active compounds read low 1.01 | locus YJL187C, strain SWE1, active compounds read low 1.01 | locus YJR043C, strain POL32, active compounds read low 1.01 | locus YJR066W, strain TOR1, active compounds read low 0.926

From PubChem BioAssay AID1159580 (chemical genetic matrix, 2015)
